PubChem BioAssay (NCI)
The panel holds about 83,000 compounds, 20% with a hit somewhere; the sample as a whole holds those more often.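 Activity criterion: percent growth below 10, measured after cells in 96-well plates were exposed to a single compound concentration for 48 hours.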 Unmarked numbers belong to inactive results. Calls of active or inactive are those of the source.

Key:
Experiment in all cases: NCI-60 one-dose screen, 48 h (100 = growth as untreated, 0 = no growth, -100 = all killed)
Conditions in all cases: 10 µM unless noted
[1] = tested on: HCT-15 colon
[2] = tested on: HT29 colon
[3] = tested on: SNB-75 CNS
[4] = tested on: SNB-19 CNS
[5] = tested on: U251 CNS
[6] = tested on: PC-3 prostate
[7] = tested on: SK-MEL-5 melanoma
[8] = tested on: LOX IMVI melanoma
[9] = tested on: SK-MEL-28 melanoma
[10] = tested on: UACC-62 melanoma

| Compound | growth [1] | growth [2] | growth [3] | growth [4] | growth [5] | growth [6] | growth [7] | growth [8] | growth [9] | growth [10] |
| --- | --- | --- | --- | --- | --- | --- | --- | --- | --- | --- |
| Cn1cc(-c2ccc3cc(-c4ccc(CC(=O)Nc5cc(C(C)(C)C)on5)cc4)cnc3c2)cn1 | 10.9% | 38.8% | 28.4% | 34.7% | 2.41% (active) | 21.1% | 26.7% | 30.4% | 29.1% |  |
| O=c1[nH]c(-c2ccc(Cl)cc2)cn1-c1ccc(-n2cc(-c3ccc(Cl)cc3)[nH]c2=O)cc1 | 98.8% | 102% | 98.1% | 93.5% | 104% | 77.5% | 101% | 103% | 101% |  |
| COc1cc(C(=O)C(=O)c2cc(OC)c(O)c(OC)c2)cc(OC)c1O | 103% | 103% | 91.6% | 99.8% | 98.4% | 112% | 104% | 97% | 107% | 89.8% |
| COc1cc2c(c(OC)c1OC)C(=O)CC(c1cccc(NC(=O)c3ccccc3Br)c1)O2 (stereo not drawn) | 88.6% | 97.1% | 93.3% | 95.5% | 91.5% | 77.9% | 86.1% | 93.4% | 111% | 72.2% |
| NNC(=S)N/N=C/c1ccccn1 | 26.7% | 36% | 59.6% | 48.3% | 28.4% | 32.9% | 30.2% | 13.2% | 56.3% | 20.7% |
| N#Cc1c(-c2ccccc2)cc(-c2ccccc2)n(CCCC(=O)NO)c1=O | 19.1% | 20.9% | -23.6% (active) | 43.5% | 26.8% | 35.5% | -13.6% (active) | 8.85% (active) | 33.4% |  |
| CCCCCCCCCCCCCCCCCCOc1ccccc1CC(=O)OCC[N+]1(C)CCOCC1 | 90% | 47.9% | 19.7% | 54.4% | 30.1% | 41.1% | 79.8% | 55.9% | 85.7% |  |
| Clc1nn2c(Cn3cnc4c(NCc5ccccc5)ncnc43)nnc2c2ccccc12 | 25.8% | 56.4% | 37.1% | 61.9% | 34.5% | 42% | 58.6% | 31.3% | 46% |  |
| CN(CCC#N)c1ccc(/C=C2\NC(=O)NC2=O)cc1 | 104% | 82.4% | 102% | 102% | 112% | 94.8% | 102% | 87.9% | 109% | 91.1% |
| CC12CCC(/C(=C/NNc3ccc([N+](=O)[O-])cc3[N+](=O)[O-])C1=O)C2(C)C (stereo not drawn) | 23% | 52.6% | 136% | 94.1% | 58.4% | 59.5% | 65.5% | 56.5% | 83.5% | 64.5% |
| CC(=O)c1cc(-c2ccccc2N)n(-c2ccc3c(c2)OCO3)c1C | 13.4% | 6.88% (active) | 22.8% | 18.6% | 14.7% | 30.1% | 2.46% (active) | 35.1% | 52.4% |  |
| COc1ccc2nc3cc(Cl)ccc3c(NCCN)c2c1 | -37.7% (active) | -42.5% (active) | 91.6% | 7.75% (active) | -81.4% (active) | 6.63% (active) | 79.6% | -86.4% (active) | -65.8% (active) |  |
| CCN(CC)CCNC(=O)c1ccc(-c2nc3ccc4[nH]ncc4c3c3c2CCCC3)cc1 | 28.3% | 68.3% | 54.2% | 85.4% | 54.9% | 57.2% | 69.8% | 46% | 73.2% |  |
| CC[C@H](Nc1nc(N)nc(C)c1C#N)c1nc2cccc(NCCCCCC(=O)NO)c2c(=O)n1-c1ccccc1 | 78.7% | 79.2% | 5.55% (active) | 71% | 61.3% | 45.1% | 49.7% | 66.5% | 45.8% | 15.7% |
| Cc1ccc(N=Nc2c(N)nn(-c3ccccc3)c2N)cc1 | 21% | 11.7% | 32.6% | 46.7% | 28.2% | 56.7% | -18.6% (active) | 47.1% | 56.8% |  |
| Cc1ccc(/C=C(\C#N)C(=O)Nc2ncc(Cc3cc(Cl)ccc3Cl)s2)o1 | 59% | 97% | -0.376% (active) | 27.6% | 32.2% | 38.8% | 51.6% | 11.9% | 88.9% | 6.39% (active) |
| C#CCOc1cccc(-c2ncc3cc(NC(=O)CCl)ccc3n2)c1 | -29.6% (active) | -67.6% (active) | 24.4% | 2.89% (active) | -95.7% (active) | 11.7% | -65.2% (active) | -50.4% (active) | 53.9% |  |
| O=C(N/N=C/c1ccc([N+](=O)[O-])cc1)c1ccc2nc(-c3ccc(Cl)cc3)[nH]c2c1 | 29.9% | 8.25% (active) | 69.3% | 52% | 22.3% | 21.4% | 2.58% (active) | -0.908% (active) | 45.3% |  |
| COc1cc(-c2nc(NC(C)=O)sc2-c2ccnc(NCCNS(=O)(=O)c3ccccc3)n2)ccc1Cl | 31.7% | 3.97% (active) | 15.7% | 53.9% | 31.5% | 16.3% | 1.64% (active) | 32.1% |  |  |
| CCCCCCCCn1ccc2cc(NC(=O)Cn3cc(CN4CCCCCC4)nn3)ccc21 | -65.9% (active) | -48.3% (active) | 87.5% | 14.4% | -43.6% (active) | 40% | 0.757% (active) | -90.8% (active) | -86.1% (active) | -70.9% (active) |
| Oc1c(Cl)cc(Cl)c2ccc(Cn3cc(-c4cccc(C(F)(F)F)c4)nn3)nc12 | 40.5% | 89.2% | 70% | 95.6% | 93.6% | 83.1% | 98.2% | 23.7% | 75.9% | 82.1% |
| CCC(CC)(N(CC(=O)O)CC(=O)O)C(CC)(CC)N(CC(=O)O)CC(=O)O | 131% | 89.9% | 108% | 107% | 102% | 85.1% | 105% | 98.6% | 108% | 102% |
| O=C(O)c1cn(C2CC2)c2cc(N3CCN(C(=O)N/N=C/c4ccccc4)CC3)c(F)cc2c1=O | 98.4% | 96.9% | 98.9% | 94.7% | 101% | 96% | 94.9% | 80.7% | 108% | 95.3% |
| COc1cc(C(=O)/C=C/c2c(-c3cccs3)nc3ccccn23)cc(OC)c1OC | -7.46% (active) | -25.8% (active) | -4.3% (active) | 14.2% | 1.5% (active) | 7.19% (active) | -24.1% (active) | -1.66% (active) | 8.11% (active) | -33.1% (active) |
| COCC[C@H]1CCC/C=C/[C@@H]2C[C@H](O)C[C@H]2[C@H](O)/C=C/C(=O)O1 | 9.76% (active) | -13.8% (active) | 33.9% | 30.2% | 15.5% | 20.5% | -92% (active) | -62.3% (active) | 0.149% (active) |  |
| O=C(CN1C(=O)NC2NC(=O)NC21)N/N=C/c1ccc(Cl)cc1Cl (stereo not drawn) | 104% | 110% | 82.8% | 102% | 112% | 103% | 99.5% | 103% |  |  |
| O=C(Cn1nnc2ccccc21)Nc1ccc(-c2nc3ccccc3s2)cc1 | 91.5% | 101% | 106% | 103% | 89.6% | 83.3% | 74.3% | 84.2% | 102% | 97.1% |
| COc1cc2cc(Oc3ccc(NC(=O)Nc4ccccc4)cc3)c(C)nc2cc1OCCN1CCCCC1 | 14.3% | 17% | 74.9% | 91.6% | 21.5% | 82.7% | 84.7% | 78.7% | 91.6% |  |
